Measured values published in PubChem BioAssay (NCI).
The panel holds about 79,000 compounds, 15% with a hit somewhere; the sample as a whole holds those more often. Values without a mark were called inactive. Calls of active or inactive are those of the source. Rule as the data show it: active = growth inhibition above about 70%; inactive = the rest.

Experiment: NCI Yeast Anticancer Drug Screen. Data for the mlh1 rad18 strain (AID 175)
Conditions: S. cerevisiae mlh1 rad18 strain growth inhibition; at 5.0 µM (retest, dose inferred, filed as 0.5); active compounds read high
Procedure, shortened: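 Steps: expose repair-defective yeast to compound; measure growth; express inhibition against vehicle-treated controls.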

SMILES | growth inhibition
COC(=O)/C=C1/Nc2ccc(Cl)cc2C(=O)NC1=O | 40%
CN(C)COC(=S)SCN(C)C | 96% (active)
Clc1ccc(-c2noc(CN3CCCCC3)n2)cc1 | -4%
CCCCCCCCCCCCCC(=O)OCC(O)CO (configuration not stated) | 3%
CCC[CH2][Sn]([CH2]CCC)([O]C(=O)c1cccc(F)c1)[O]C(=O)c1cccc(F)c1 | -1%
CCCCCCCCCCCCCCCCC1CCc2ccccc21 (configuration not stated) | -2%
CCOC(=O)NCCCc1ccc2oc3ccccc3c2c1 | -1%

Same assay, conditions: S. cerevisiae mlh1 rad18 strain growth inhibition; at 50.0 µM (retest, dose inferred, filed as 5.0); active compounds read high

SMILES | growth inhibition
O=C(/C=C/c1cccc(Cl)c1)c1ccccc1 | 96% (active)
COc1cccc(N2C(=O)C3CC(CC(C)(C)C)c4c([nH]c5ccccc45)C3C2=O)c1 (configuration not stated) | 30%
O=C1c2ccccc2NC(=O)C2C1C(c1ccccc1)CC2(O)c1ccccc1 (configuration not stated) | 86% (active)
CCOC(=O)C1SC(=Nc2ccc(Cl)cc2)N=C1C (configuration not stated) | 66%
COC(=O)c1nc(=S)[nH]c(C(=O)OC)c1C(=O)c1ccccn1 | 91% (active)
Cn1c2c(c3ccccc31)CCN1C[C@@H]3CCCC[C@H]3C[C@@H]21 | 25%
CCCCCCCCCCCC1=NCCN1CCNCCCC | 92% (active)
CN=C(N)N/N=C(\C)c1ccc2c(c1)Cc1cc(/C(C)=N/NC(N)=NC)ccc1-2 | 96% (active)
O=C(Nc1ccccc1)OCCc1ccc(Br)cc1 | 0%
CN(C)CC/C(=N\Nc1ccc(Cl)cc1)c1ccccc1 | 99% (active)
O=C1Nc2ccccc2/C1=N\N=c1/scc(-c2ccccc2)n1-c1ccccc1 | 78% (active)
CC(C)(C)C(=O)CC(=O)C(F)(F)C(F)(F)C(F)(F)F.CC(C)(C)C(=O)CC(=O)C(F)(F)C(F)(F)C(F)(F)F.CC(C)(C)C(=O)CC(=O)C(F)(F)C(F)(F)C(F)(F)F.[Fe] | 93% (active)
COc1cc(N=Nc2cccc(S(N)(=O)=O)c2)c2ccccc2c1N | 98% (active)
O=C(/C=C/C(=O)OCCCl)OCCCl | 95% (active)
CCc1ccccc1NC(=O)C1=C(C)NC(C)=C(C(=O)Nc2c(CC)cccc2CC)C1c1ccc2c(c1)OCO2 (configuration not stated) | 28%
Oc1c(Cl)cc(Cl)c2cccnc12 | 98% (active)
COc1ccc2c(c1)[n+]([O-])c(-c1ccccc1)c(N)[n+]2[O-] | 99% (active)
O=c1cccccc1[O-].O=c1cccccc1[O-].O=c1cccccc1[O-].[Sm+3] | 14%
CCCCCCCCCCCCCCCCNc1ccn(C2CC(OP(=O)(O)OCC3OC(n4cc(CC)c(=O)[nH]c4=O)CC3O)C(CO)O2)c(=O)n1 (configuration not stated) | 87% (active)
Nc1ccccc1OCC(O)CN1CCN(Cc2ccccc2)CC1 (configuration not stated) | 55%

SMILES | growth inhibition
O=S(=O)(O)c1ccc(O)c2cc(Nc3ccccc3)ccc12 | -23%
CCOC(=O)/C(=C\c1ccc(-c2ccccc2)cc1)C(C)=O | 94% (active)
O=C(C(Oc1ccc(Cl)cc1)Oc1ccc(Cl)cc1)N(O)c1ccccc1OCc1ccccc1 | 45%
CN(C)CC1CCC/C(=C\c2ccc(Cl)cc2)C1=O (configuration not stated) | 99% (active)
COc1ccc(/C=N/Nc2ccccc2)cc1 | 96% (active)
O=C1c2ccccc2-c2ccccc2C(=O)C1(Br)Br | -7%
CC(=O)Nc1ccc(C(=O)n2[nH]c(C)c(/C=C3\C(=O)C=Cc4ccccc43)c2=O)cc1 | 99% (active)
CC1OC2CC(=O)OC2C2=C1C(=O)c1c(O)cccc1C2=O (configuration not stated) | 99% (active)
CCOC(=O)C(CCSC)C(=O)OCC | -4%
C[CH2][Sn]([CH2]C)([O]C(=O)c1cccc(OC)c1)[O][Sn]([CH2]C)([CH2]C)[O]C(=O)c1cccc(OC)c1 | 74% (active)
O=C(Nc1ccccc1)Oc1c(Cl)c(Cl)c(Cl)c(Cl)c1Cl | 98% (active)
CCN(CC)CCNc1ccc2nnn3c4ccc([N+](=O)[O-])cc4c(=O)c1c23 | 30%
CCCCCCN(CCCCCC)CCC(=O)c1ccc2cc(Br)c3ccccc3c2c1 | 84% (active)
COC(=O)/C=C1/Nc2ccc(Cl)cc2C(=O)NC1=O | 52%
CN(C)COC(=S)SCN(C)C | 99% (active)
Clc1ccc(-c2noc(CN3CCCCC3)n2)cc1 | 24%
CCCCCCCCCCCCCC(=O)OCC(O)CO (configuration not stated) | 12%
CCC[CH2][Sn]([CH2]CCC)([O]C(=O)c1cccc(F)c1)[O]C(=O)c1cccc(F)c1 | -1%
CCCCCCCCCCCCCCCCC1CCc2ccccc21 (configuration not stated) | 11%
CCOC(=O)NCCCc1ccc2oc3ccccc3c2c1 | 97% (active)

Same assay, conditions: S. cerevisiae mlh1 rad18 strain growth inhibition; at 50.0 µM; active compounds read high

SMILES | growth inhibition
O=C(/C=C/c1cccc(Cl)c1)c1ccccc1 | 99.4% (active)
COc1cccc(N2C(=O)C3CC(CC(C)(C)C)c4c([nH]c5ccccc45)C3C2=O)c1 (configuration not stated) | 23.3%
O=C1c2ccccc2NC(=O)C2C1C(c1ccccc1)CC2(O)c1ccccc1 (configuration not stated) | 32.5%
CCOC(=O)C1SC(=Nc2ccc(Cl)cc2)N=C1C (configuration not stated) | 89.6% (active)
COC(=O)c1nc(=S)[nH]c(C(=O)OC)c1C(=O)c1ccccn1 | 89.1% (active)
Cn1c2c(c3ccccc31)CCN1C[C@@H]3CCCC[C@H]3C[C@@H]21 | 30.1%
CCCCCCCCCCCC1=NCCN1CCNCCCC | 98.8% (active)
CN=C(N)N/N=C(\C)c1ccc2c(c1)Cc1cc(/C(C)=N/NC(N)=NC)ccc1-2 | 86.4% (active)
O=C(Nc1ccccc1)OCCc1ccc(Br)cc1 | -3.25%
CN(C)CC/C(=N\Nc1ccc(Cl)cc1)c1ccccc1 | 98.7% (active)
O=C1Nc2ccccc2/C1=N\N=c1/scc(-c2ccccc2)n1-c1ccccc1 | 88.5% (active)
CC(C)(C)C(=O)CC(=O)C(F)(F)C(F)(F)C(F)(F)F.CC(C)(C)C(=O)CC(=O)C(F)(F)C(F)(F)C(F)(F)F.CC(C)(C)C(=O)CC(=O)C(F)(F)C(F)(F)C(F)(F)F.[Fe] | 84.5% (active)
COc1cc(N=Nc2cccc(S(N)(=O)=O)c2)c2ccccc2c1N | 95.8% (active)
O=C(/C=C/C(=O)OCCCl)OCCCl | 95.2% (active)
CCc1ccccc1NC(=O)C1=C(C)NC(C)=C(C(=O)Nc2c(CC)cccc2CC)C1c1ccc2c(c1)OCO2 (configuration not stated) | 87.7% (active)
Oc1c(Cl)cc(Cl)c2cccnc12 | 99% (active)
COc1ccc2c(c1)[n+]([O-])c(-c1ccccc1)c(N)[n+]2[O-] | 99% (active)
O=c1cccccc1[O-].O=c1cccccc1[O-].O=c1cccccc1[O-].[Sm+3] | 90.4% (active)
CCCCCCCCCCCCCCCCNc1ccn(C2CC(OP(=O)(O)OCC3OC(n4cc(CC)c(=O)[nH]c4=O)CC3O)C(CO)O2)c(=O)n1 (configuration not stated) | 16.3%
Nc1ccccc1OCC(O)CN1CCN(Cc2ccccc2)CC1 (configuration not stated) | 22.5%

SMILES | growth inhibition
O=S(=O)(O)c1ccc(O)c2cc(Nc3ccccc3)ccc12 | 25.5%
CCOC(=O)/C(=C\c1ccc(-c2ccccc2)cc1)C(C)=O | 76.6% (active)
O=C(C(Oc1ccc(Cl)cc1)Oc1ccc(Cl)cc1)N(O)c1ccccc1OCc1ccccc1 | 71.5% (active)
CN(C)CC1CCC/C(=C\c2ccc(Cl)cc2)C1=O (configuration not stated) | 91.3% (active)
COc1ccc(/C=N/Nc2ccccc2)cc1 | 98.4% (active)
O=C1c2ccccc2-c2ccccc2C(=O)C1(Br)Br | 96.4% (active)
CC(=O)Nc1ccc(C(=O)n2[nH]c(C)c(/C=C3\C(=O)C=Cc4ccccc43)c2=O)cc1 | 99% (active)
CC1OC2CC(=O)OC2C2=C1C(=O)c1c(O)cccc1C2=O (configuration not stated) | 91.7% (active)
CCOC(=O)C(CCSC)C(=O)OCC | 2.35%
C[CH2][Sn]([CH2]C)([O]C(=O)c1cccc(OC)c1)[O][Sn]([CH2]C)([CH2]C)[O]C(=O)c1cccc(OC)c1 | 56.5%
O=C(Nc1ccccc1)Oc1c(Cl)c(Cl)c(Cl)c(Cl)c1Cl | 68.7%
CCN(CC)CCNc1ccc2nnn3c4ccc([N+](=O)[O-])cc4c(=O)c1c23 | 76% (active)
CCCCCCN(CCCCCC)CCC(=O)c1ccc2cc(Br)c3ccccc3c2c1 | 97.7% (active)
COC(=O)/C=C1/Nc2ccc(Cl)cc2C(=O)NC1=O | 33.5%
CN(C)COC(=S)SCN(C)C | 98.2% (active)
Clc1ccc(-c2noc(CN3CCCCC3)n2)cc1 | 67.3%
CCCCCCCCCCCCCC(=O)OCC(O)CO (configuration not stated) | 8.55%
CCC[CH2][Sn]([CH2]CCC)([O]C(=O)c1cccc(F)c1)[O]C(=O)c1cccc(F)c1 | 53%
CCCCCCCCCCCCCCCCC1CCc2ccccc21 (configuration not stated) | 86% (active)
CCOC(=O)NCCCc1ccc2oc3ccccc3c2c1 | 57.9%
